Sampled rows, rich in hits. Any-hit rate of the full collection: about 7.4%.
NIH3T3 tox: kills NIH 3T3 cells. 94,000 tested, 4.3% active. Potency, µM (doses to about 96.7 µM), for inactives: at the top dose activity change, negative = cytotoxicity, most hits filed as inhibitors. NIH 3T3 viability, CellTiter-Glo ATP luminescence, 48-72 h. AID 1345082; also: % is scaled to controls: 0 for no effect and ±100 for the full control effect; nearly all actives have a fitted effect of over 55% in size
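Cytotoxicity is measured as loss of cellular ATP: NIH 3T3 cells (400/well) are exposed to compound for 48 or 72 hr at 37 °C, then CellTiter-Glo luminescence is imaged after 10 min at room temperature.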
HEK cytotox: kills HEK 293 cells. HEK 293 viability, ATP luminescence (CellTiter-Glo), 48-72 h. Potency, µM (highest dose often 115 µM), for the others: at the top dose activity change, negative = cytotoxicity, actives largely listed as inhibitors. 94,000 tested, 6.6% active. AID 1345083; also: % is scaled to controls: 0 for no effect and ±100 for the full control effect; nearly all actives have a fitted effect of over 60% in size
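HEK 293 cells at 250 cells/well were exposed to compounds by pintool transfer for 48 or 72 hr at 37 degree Celsius, 5% CO2. Viability was read as ATP-coupled luminescence with CellTiter-Glo after 10 min at room temperature.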
SNCA expr inhib: inhibitors of alpha-synuclein (SNCA) gene expression. Potency, µM (titrated, usually from 57.2 µM), inactives show at the highest dose activity change, negative = inhibition, most hits filed as inhibitors. 140,000 tested, 0.17% active. HEK-293 SNCA-luciferase knock-in, luminescence, 24 h. AID 1671194;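 also: plate controls were DMSO cells for no effect and cell-free wells for full effect; nearly all actives have a fitted effect of over 45% in size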
hNpr1 antagonist: blocks ANP-stimulated signaling of human Npr1 receptor | 76,000 tested, 1.6% active | AID 1347048 | Potency, µM (highest dose often 46.3 µM), for the others: top-dose activity change, negative = inhibition, most hits filed as inhibitors | HEK293 hNpr1 GloSensor cGMP, ANP-stimulated luminescence | P16066; calls by dose curve; also: % is scaled to controls: 0 for no effect and ±100 for the full control effect; nearly all actives have a fitted effect of over 60% in size
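Compound pre-incubated 30 min at room temperature on GloSensor-loaded HEK293 cells stably carrying hNpr1 and the pGS-40F cGMP biosensor. Stimulation uses hNppA at 0.1 nM final; luminescence is taken at baseline and 20 min post-agonist.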
FLuc inh-1: blocks purified firefly luciferase enzyme activity | P08659 | purified P. pyralis luciferase, luminescence, biochemical | Potency, µM (top dose mostly 115 µM), usual class: inhibitors | 76,000 tested, 2.5% active | AID 1347043; also: % is scaled to controls: 0 for no effect and ±100 for the full control effect; nearly all actives have a fitted effect of over 65% in size
Target sequence (P08659 whole entry, looked up): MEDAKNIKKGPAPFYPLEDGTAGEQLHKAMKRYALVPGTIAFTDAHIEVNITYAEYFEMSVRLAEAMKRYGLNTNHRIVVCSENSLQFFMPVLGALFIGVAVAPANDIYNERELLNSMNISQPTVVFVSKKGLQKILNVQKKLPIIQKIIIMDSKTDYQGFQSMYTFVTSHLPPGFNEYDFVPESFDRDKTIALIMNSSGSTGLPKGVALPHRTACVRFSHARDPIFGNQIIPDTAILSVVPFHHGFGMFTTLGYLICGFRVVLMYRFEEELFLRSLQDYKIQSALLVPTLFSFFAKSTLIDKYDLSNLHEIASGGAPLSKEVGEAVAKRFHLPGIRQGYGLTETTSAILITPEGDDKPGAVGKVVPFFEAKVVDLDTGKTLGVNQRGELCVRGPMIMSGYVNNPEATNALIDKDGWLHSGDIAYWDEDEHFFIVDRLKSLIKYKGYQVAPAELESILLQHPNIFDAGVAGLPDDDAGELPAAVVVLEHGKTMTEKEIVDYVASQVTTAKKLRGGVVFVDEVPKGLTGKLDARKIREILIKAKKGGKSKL
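Purified 10nM P. pyralis luciferase with 10uM D-luciferin and 10uM ATP in 50mM Tris acetate pH 7.5, 10mM Mg acetate, 0.01% Tween-20, 0.05% BSA. qHTS titration; luminescence read by CCD imager.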
SNCA viab count: counter-screen for SNCA expression inhibitors: cell viability. HEK-293-SNCA-luc viability, GF-AFC fluorescence, 24 h. Potency, µM (doses to about 57.1 µM), for the others: at the top dose activity change, negative = cytotoxicity, hits mostly cytotoxic. 150,000 tested, 0.12% active. AID 1671193;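 also: 0% = DMSO-treated cells and -100% = medium-only wells without cells; nearly all actives have a fitted effect of over 30% in size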
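Cytotoxicity counterscreen: after 24 h compound treatment of genome-edited SNCA-luciferase HEK-293 cells, live-cell protease substrate GF-AFC read by fluorescence after 30 min; activity scaled between DMSO (0%) and medium-only (-100%), curves Hill-fitted.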
FLuc SDR no ATP: stabilizes firefly luciferase without ATP; shares compounds with FLuc inh-1; Purified FLuc-C-HiBiT, Nano-Glo HiBiT luminescence, no ATP; Potency, µM (top dose mostly 32.7 µM), for the others: at the highest dose activation (signal gain), actives largely listed as activators; 1,300 tested, 7.8% active; AID 1963318; also: nearly all actives have a fitted effect of over 55% in size
FLuc SDR ATP: binders stabilizing firefly luciferase, plus ATP; 1,300 tested, 8.7% active; purified FLuc-C-HiBiT + ATP, HiBiT complementation luminescence; shares compounds with FLuc inh-1; Potency, µM (highest dose often 32.7 µM), for inactives: at the top dose activation (gain of signal), actives largely listed as activators;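 also: signal reports ligand binding via conformational change of the enzyme rather than luciferase catalysis; % of control where 0% means no effect; nearly all actives have a fitted effect of over 55% in size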
FLuc inh-2: inhibitors of firefly luciferase enzymatic activity | Potency, µM (doses to about 32.7 µM), inactives show top-dose activity change, negative = inhibition, actives largely listed as inhibitors | 1,300 tested, 42% active | purified FLuc-C-HiBiT enzyme, luciferin luminescence | AID 1963320 | shares compounds with FLuc inh-1; also: % is scaled to controls: 0 for no effect and ±100 for the full control effect; nearly all actives have a fitted effect of over 70% in size
Numbers without * were called inactive; i = inactive; ? = inconclusive; . = no result given; [ ] = remark or other dose. Unless noted, calls follow the shape of the dose curve; as a rule, active = well fitted curve in the direction sought with a large enough effect; inconclusive = small, poorly fitted or top-dose-only effect, or another doubt; inactive = no such curve, though single readings can be large; an effect the other way counts as inactive or inconclusive. Potency is read from the fitted curve at half-maximal effect.

SMILES | NIH3T3 tox | HEK cytotox | SNCA expr inhib | hNpr1 antagonist | FLuc inh-1 | SNCA viab count | FLuc SDR no ATP | FLuc SDR ATP | FLuc inh-2
COc1ccc2c(c1)CCN=C2C[C@H]1CN(C(=O)Cc2cccs2)CC[C@H]1CC(=O)O | -10.3%[174 µM] | -27.1%[172 µM] | 4.1%[87.6 µM] | 4.6%[70.6 µM] | i | 2.8%[87.6 µM] | . | . | .
COc1ccccc1-c1nc(-c2cccc(C(=O)O)c2)no1 | . | . | . | . | . | . | 8.81µM* | 0.007µM* | 0.0062µM*
c1ccc(CNc2nc(-c3ccccc3)no2)cc1 | ? | ? | 107.6% | ? | 14.1µM* | 2.7% | 18.9% | 13.9% | ?
CC(C)Cc1noc(-c2ccc(N3CCC(O)CC3)nc2)n1 | ? | -26.8% | ? | 8.91µM* | 0.794µM* | -1.3% | 24.0% | ? | 5.56µM*
O=C(Nc1ccccc1)c1nc2c(o1)CCN(Cc1cccnc1)CC2 | ? | 79.4µM* | -64.2%[87.6 µM] | 17.8µM* | 0.355µM* | -9.8%[87.6 µM] | ? | ? | 5.7µM*
COc1ccc2nc(-c3cccc(C(C)=O)c3)sc2c1 | . | . | . | . | . | . | 12.4µM* | ? | 1.24µM*
CN(Cc1cccc(C(F)(F)F)c1)C(=O)Cc1cccc(Cl)c1 | -19.7% | ? | 8.4% | 7.3% | ? | 6.2% | . | . | .
CN1C[C@@H](NS(=O)(=O)c2ccc(C#N)cc2)C[C@H]1c1nc(-c2ccc(Cl)cc2)no1 | ? | ? | 100.1% | ? | 10µM* | -13.1% | 3.8% | 4.1% | ?
O=C(Nc1cccnc1)c1nc2c(o1)CCN(Cc1cccc(O)c1)CC2 | -16.0%[138 µM] | ? | 44.6%[87.6 µM] | ? | 3.98µM* | 1.2%[87.6 µM] | 21.1%[49.3 µM] | 16.4%[49.3 µM] | ?
COc1ccc(CN2Cc3cc(NC(=O)Cc4ccccc4)ccc3OC(C)C2=O)cc1 (stereo not given) | ? | ? | -2.1% | -16.6% | i | -8.0% | . | . | .
COc1ccc(-c2noc(N3CCc4ccccc43)n2)cc1 | -9.6% | 0.3% | 60.0% | ? | 1.58µM* | -0.8% | 25.3% | ? | 3.13µM*
O=C(c1ccco1)N1CCC(c2n[nH]c(=O)n2-c2ccccc2)CC1 | 1.9% | 5.9% | 7.3% | 10.6% | i | 3.2% | . | . | .
O=C(Nc1cccc(F)c1)Nc1ccc2n(c1=O)C[C@H]1C[C@@H]2CN(C(=O)c2ccc(F)cc2)C1 | ? | 39.8µM* | 75.4% | -21.9% | 10µM* | -21.6% | 13.5% | 10.1% | ?
O=C(NC1CCCc2c1[nH]c1c(Cl)cccc21)C1(c2ccccc2)CCOCC1 (stereo not given) | -22.8% | -4.7% | 1.9% | 0.6% | i | 1.2% | . | . | .
Clc1ccc2c(c1)-n1cc(-c3ccccc3)nc1CO2 | . | . | 85.5% | . | . | ? | 15.7% | 10.8% | -18.7%
O=C1CCN(Cc2ccncc2)CCCC(c2nc(-c3cccnc3)no2)CCN1 (stereo not given) | -1.8% | i | 5.0% | 1.6% | i | 4.9% | . | . | .
Cc1ccc(Cn2cc(-c3ccncc3)cc2C(=O)O)cc1 | ? | -27.4% | 18.1% | 0.9% | i | 9.3% | 14.2% | 10.9% | -7.7%
COc1ccc(Cl)cc1-c1ccc2c(c1)C(=O)N1C[C@H](O)C[C@H]1C(=O)N2 | ? | ? | -10.6%[87.6 µM] | 2.7%[70.6 µM] | i | 3.1%[87.6 µM] | . | . | .
COc1ccc(OCC(=O)Nc2nc(-c3ccc(Br)cc3)ns2)cc1 | . | . | 97.4% | . | . | 11.7% | 14.4% | 8.1% | -14.5%
O=C(Nc1ccccc1)c1nc2c(o1)CCN(CC1CC1)CC2 | -17.1%[138 µM] | ? | 3.7%[87.6 µM] | -26.3%[70.6 µM] | 2.24µM* | -6.5%[87.6 µM] | 19.5%[49.3 µM] | 19.6%[49.3 µM] | ?
OC[C@H]1C[C@@H](NCc2ccc(F)cc2)[C@H](O)[C@@H]1O | -2.5%[174 µM] | -0.2%[230 µM] | 44.1%[87.6 µM] | -2.3%[70.6 µM] | i | 10.1%[87.6 µM] | . | . | .
COC(=O)c1ccccc1S(=O)(=O)N1CCC2(CCCNC2)C1 (stereo not given) | -6.7% | -13.3% | 17.4% | -6.4% | i | 10.6% | . | . | .
Cc1csc(NC(=O)c2nc3c(o2)CCN(CCCc2ccccc2)CC3)n1 | ? | ? | ? | -7.1%[70.6 µM] | i | -10.2%[87.6 µM] | . | . | .
CC(=O)N1CCN(Cc2nnc3cc(-c4nc(-c5ccccc5)no4)ccn23)CC1 | -19.3% | -20.4% | 5.4% | 2.7% | i | -14.7% | . | . | .
COc1cccc(-c2csc(CN3CCCC(C)(NC(C)=O)C3)c2)c1 (stereo not given) | ? | ? | 38.6%[87.6 µM] | -6.1%[70.6 µM] | 5.01µM* | -5.4%[87.6 µM] | 17.1%[49.3 µM] | 15.7%[49.3 µM] | ?
SMILES | NIH3T3 tox | HEK cytotox | SNCA expr inhib | hNpr1 antagonist | FLuc inh-1 | SNCA viab count | FLuc SDR no ATP | FLuc SDR ATP | FLuc inh-2
COc1ccc2c(C)c(-c3nc(C4CCOC4)no3)oc2c1 (stereo not given) | ? | ? | 67.4% | 3.8% | 12.6µM* | 5.4% | 13.9% | 13.0% | -18.1%
CCCN1CCc2nc(C(=O)Nc3ccccc3)oc2CC1 | . | . | . | . | . | . | 20.4%[49.3 µM] | 18.3%[49.3 µM] | ?
c1ccc(-c2cnc(Nc3ccc4c(c3)OCCO4)c3c2CCO3)cc1 | ? | ? | -5.9%[87.6 µM] | ? | 2.82µM* | -4.5%[87.6 µM] | 13.2%[49.3 µM] | 10.7%[49.3 µM] | 16.1µM*
COCC(=O)N[C@H]1C[C@@H](CO)N(Cc2cccs2)C1 | -5.4% | -28.4% | -7.4% | -9.6% | i | -8.0% | . | . | .
CCOP(=O)(Cc1ccc(-c2nc3ccccc3s2)cc1)OCC | . | . | . | . | . | . | 17.4% | 15.5% | ?
COc1cccc(CN2CCc3nc(C(=O)Nc4nc(C)cs4)oc3CC2)c1 | ? | ? | ? | -20.4%[70.6 µM] | 7.08µM* | -1.0%[87.6 µM] | ? | 17.1%[49.3 µM] | ?
COc1ccccc1-c1cc(NCC2CCOCC2)c2onc(C)c2n1 | -22.4%[138 µM] | ? | 1.7%[87.6 µM] | 1.6%[70.6 µM] | i | 5.6%[87.6 µM] | . | . | .
Cc1noc(C)c1CN1CCc2nc(C(=O)NCc3ccccc3)oc2CC1 | -34.4%[138 µM] | ? | 4.1%[87.6 µM] | -13.7%[70.6 µM] | i | -1.7%[87.6 µM] | . | . | .
